High-throughput results: PubChem BioAssay, several laboratories
JMJD2C inh – blocks human GASC-1 demethylase activity; Q9H3R0; GST-JMJD2C(1-420) H3K9me3 demethylation, DELFIA europium; inhibition, % at 2.35 µM; 330,000 compounds, 0.069% hits;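 active = more than half of a compound's replicate wells show inhibition beyond 50%, single wells judged on their own value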;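 also: signal counts dimethyl H3K9 product captured on neutravidin plate; 0% = median of DMSO wells and 100% = 0.3 times that DMSO median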
Target sequence (Q9H3R0 1-420 limits assumed): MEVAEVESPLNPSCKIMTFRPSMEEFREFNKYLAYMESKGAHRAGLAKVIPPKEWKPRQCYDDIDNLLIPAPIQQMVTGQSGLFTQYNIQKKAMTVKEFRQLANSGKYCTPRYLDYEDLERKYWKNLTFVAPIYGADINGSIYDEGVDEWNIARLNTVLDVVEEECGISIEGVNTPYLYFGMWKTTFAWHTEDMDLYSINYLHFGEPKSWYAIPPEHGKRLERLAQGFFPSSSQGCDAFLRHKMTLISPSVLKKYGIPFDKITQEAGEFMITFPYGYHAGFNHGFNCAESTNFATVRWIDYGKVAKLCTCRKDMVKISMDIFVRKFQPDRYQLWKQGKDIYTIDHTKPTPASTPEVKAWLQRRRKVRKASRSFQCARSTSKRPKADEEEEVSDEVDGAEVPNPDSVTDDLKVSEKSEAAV
Efflux pump inh – antifungal efflux pump inhibition, Nile Red retention; S. cerevisiae Candida pump triplex; inhibition, % at 10 µM; 330,000 compounds, 0.44% hits; AID 485275;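 active = plate passing quality check with inhibition over a set limit, or well fluorescence over plate mean plus 4 SD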;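 also: Nile Red retained in pooled yeast measured as flow cytometry median fluorescence; 0% = buffer negative control and 100% = Enniatin B positive control; higher means more Nile Red kept so more efflux inhibition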
HDAC3 inh – human HDAC3 inhibition; O15379; recombinant HDAC3, fluorogenic peptide/trypsin coupled, fluorescence; inhibition, % at 8.3 µM; 320,000 compounds, 0.15% hits; in the data active = inhibition above about 26%, passing the limit was not always enough
NLRP3 yeast inh – NALP3 inhibition in yeast | Yeast reconstituted NLRP3/ASC/caspase-1, beta-gal luminescence, 24 h | inhibition, % at 10 µM | 330,000 compounds, 0.39% hits | AID 2825;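 active = inhibition of 50% or more; inactive = inhibition below 50%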;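 also: plate controls were induced DMSO wells for no effect and uninduced yeast grown without galactose for full effect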
PolyA inh – blocks polyadenylation in yeast reporter cells. S. cerevisiae SKY197-pL101 polyadenylation reporter, beta-gal luminescence; efflux-impaired pdr1/pdr3 knockout yeast; score 100 = 6 SD above DMSO. activity score, % at 12 µM. 300,000 compounds, 0.02% hits. AID 1875;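 active = lowest replicate activity score at least 50, where 100 means six control SD above control mean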;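 also: yeast exposed to compound for 9 h at 30 °C; higher score means more reporter readthrough which indicates perturbed polyadenylation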
NALP1 inh – blocks the NALP1 inflammasome reconstituted in yeast. S. cerevisiae NALP1/ASC/caspase-1 growth, X-gal OD620, 72 h. inhibition, % at 10 µM. 280,000 compounds, 0.61% hits. AID 2071; in the data active = inhibition mostly above about 24%, no sharp cut-off; inactive = mostly below about 32%
NALP3 yeast conf – confirmation of NALP3 inhibitors in yeast. inhibition, % at 10 µM. 1,300 compounds, 81% hits. shares compounds with NLRP3 yeast inh. yeast expressing human NALP3, luminescence. AID 435006; in the data active = inhibition above about 48%
Casp1 ASC ctr – caspase-1-ASC yeast counter-screen hit | inhibition, % at 10 µM | 1,000 compounds, 66% hits | shares compounds with NLRP3 yeast inh | yeast expressing Caspase-1-ASC, luminescence counter screen
NALP3 yeast rt – confirmation retest of NALP3 inhibitors in yeast. yeast expressing human NALP3, luminescence read-out. inhibition, % at 10 µM. 1,000 compounds, 53% hits. shares compounds with NLRP3 yeast inh. AID 488794
Active calls of the source: *; ? = inconclusive; nt = no result shown. Only some compounds are listed: those with a hit (about 1.5% of all), similar ones and a draw of the others. Rule as the data show it, unless noted: active = inhibition above about 50%; inactive = the rest.

SMILES	JMJD2C inh	Efflux pump inh	HDAC3 inh	NLRP3 yeast inh	PolyA inh	NALP1 inh	NALP3 yeast conf	Casp1 ASC ctr	NALP3 yeast rt
c1ccc2c(c1)Cn1c-2nc2ccccc21	10	0	3	70*	-7	nt	73*	84*	77*
CCOc1cc(/C=N/NC(=O)C(O)(c2ccccc2)c2ccccc2)ccc1OC(=O)c1ccco1	15	0	5	-15	6	nt	nt	nt	nt
COc1ccccc1-c1sc2cc3c(cc2c1-c1ccc(OCCN2CCCCC2)cc1)OCO3	-5	3	8	64*	nt	nt	49*	46	43
O=C(NCCS(=O)(=O)NC1CCCC1)c1ccccc1	?	0	-2	13	-6	nt	nt	nt	nt
Cc1ccc2c(c1)C(=O)N1[C@H]3c4ccccc4OC[C@@H]3[C@H](c3ccccc3)[C@]1(C)C(=O)N2	-69	0	5	70*	nt	nt	83*	84*	73*
NCCc1nnc(SCC(=O)Nc2ccc(Br)cc2)o1	-1	0	-1	58*	-18	3	70*	53*	49
COc1ccc(OCc2cc(C(=O)NC(C)Cc3cccnc3)no2)c(Cl)c1 (centres undefined)	2	0	-5	14	-8	9	nt	nt	nt
O=C(COC(=O)C1CCC1)NCc1ccc(Cl)cc1Cl	9	0	0	6	-11	nt	nt	nt	nt
CNS(=O)(=O)c1cccc(C(=O)NCC(c2cccs2)N2CCOCC2)c1 (centres undefined)	-2	0	3	25	-17	nt	nt	nt	nt
COc1ccc2nc(N3C(=O)CNC3=S)sc2c1	7	0	12	67*	23	nt	35	nt	nt
CCCCN(C(=O)CSc1nnc2ccccn12)c1c(N)n(Cc2ccccc2)c(=O)[nH]c1=O	-1	0	5	12	2	27	nt	nt	nt
CC1(C)Cc2ccccc2C(c2cc3ccccc3oc2=O)=N1	-1	0	3	-2	13	-2	nt	nt	nt
CCN1C(=O)/C(=C/C=C2/SCCN2C)SC1=S	16	0	6	50	-22	4	33	nt	nt
Cc1ccc(OCCC(=O)OCC(=O)c2c(N)n(CC(C)C)c(=O)n(C)c2=O)cc1	8	0	-1	14	nt	nt	nt	nt	nt
O=C(CSc1nc2ccccc2s1)Nc1cc(S(=O)(=O)N2CCOCC2)ccc1O	4	0	3	10	16	8	nt	nt	nt
O=C(NC1CC1)c1cc2c(s1)-c1ccccc1OC2	10	0	-398	60*	1	34*	74*	57*	50
CCC(=O)N1CCN(CCN=CC2=C(O)CC(c3cccs3)CC2=O)CC1 (centres undefined)	5	0	1	56*	-14	-4	56*	45	45
Cc1nc2cc(NC(=O)c3ccc(Br)s3)ccc2s1	-3	0	nt	51*	-21	9	69*	44	41
CC1CN(c2nc(N(C)c3ccccc3)nc(N)c2[N+](=O)[O-])CC(C)O1 (centres undefined)	1	0	3	53*	8	8	44	40	44
C#CCOCCOCCOCCNc1nc(N2CCN(C(=O)CCCCCCCCCCNC(=O)[C@H](CCCCN)n3cc(CCCC(=O)O)nn3)CC2)nc(N2CCN(C(=O)CCCCCCCCCCNC(=O)[C@H](CCCN=C(N)N)n3cc(C[C@@H](C)CC)nn3)CC2)n1	6	0	20	14	1	nt	nt	nt	nt
Cc1ccc(S(=O)(=O)N2CCOC23CCN(C(=O)C(=O)NCc2ccccc2)CC3)cc1	30	0	6	8	14	nt	nt	nt	nt
COc1cccc2cc(-c3ccccc3)c(=O)oc12	5	0	1	54*	3	-8	72*	58*	50*
O=c1[nH]c2ccccc2n1Cc1ccccc1	3	0	-1	14	-13	21	nt	nt	nt
COc1cc(S(=O)(=O)n2cnc3ccccc32)ccc1Br	11	0	-5	5	5	14	nt	nt	nt
Cc1ccc(NC(=O)CNc2ccccc2N2CCCC2=O)cc1S(=O)(=O)N1CCCCC1	9	0	2	17	nt	nt	nt	nt	nt
SMILES	JMJD2C inh	Efflux pump inh	HDAC3 inh	NLRP3 yeast inh	PolyA inh	NALP1 inh	NALP3 yeast conf	Casp1 ASC ctr	NALP3 yeast rt
CN(C)c1ccc(/C=C(/NC(=O)c2ccccc2Cl)C(=O)NCCN2CCOCC2)cc1	-8	0	6	2	6	11	nt	nt	nt
CC1=NN(C(=O)c2ccc(C)cc2)C(O)(C(F)(F)OC(F)(F)F)C1 (centres undefined)	-49	0	3	53*	-15	4	54*	48	35
Cn1c(-c2ccccc2)cc2c3no[n+]([O-])c3ccc21	0	0	-7	53*	2	20	61*	63*	59*
CN(C)CCCN(C(=O)CCc1ccccc1)c1nc2ccc(F)cc2s1	-1	0	4	32	2	26	nt	nt	nt
CN(C)c1ccc(N=Nc2cccc(F)c2)cc1	7	0	-4	52*	-20	11	43	51*	39
CC(CN1C(C)CCCC1C)OC(=O)c1ccc(F)cc1 (centres undefined)	2	0	2	18	7	-2	nt	nt	nt
COc1ccccc1NC(=O)Nc1cccc(C)n1	-7	0	-1	66*	-44	22	74*	55*	60*
COC(=O)COc1ccsc1C(=O)OC	-1	0	-10	12	-4	10	nt	nt	nt
CS(=O)(=O)c1sc(C#N)c2c1C(=O)CC(c1ccccc1)C2 (centres undefined)	7	0	2	51*	-77	-12	39	nt	nt
CC1(C)c2ccccc2-n2c1cc1oc(=O)cc(O)c1c2=O	-14	0	1	76*	-18	nt	80*	67*	72*
Cc1ccc(N(CC(=O)NCCc2ccccc2)C(=O)CCC(=O)Nc2cc(C)ccn2)cc1	-1	0	5	4	-5	2	nt	nt	nt
COc1ccc2c(c1)[C@@H]1[C@H](CO2)[C@H](c2ccccc2)[C@]2(C)C(=O)NCC(=O)N12	4	0	17	9	nt	nt	nt	nt	nt
C=CCn1c(SCC(=O)Nc2ccc3c(c2)OCCO3)nc2cc(C(=O)O)ccc2c1=O	1	0	-6	14	nt	nt	nt	nt	nt
COc1ccc(Cn2nnnc2CN2CCc3ccccc32)cc1	153	0	3	17	18	2	nt	nt	nt
CC(Sc1nc(C(F)(F)F)nc2ccccc12)C(=O)NC1CCCC1 (centres undefined)	nt	nt	nt	52*	nt	nt	36	nt	nt
CCOC(=O)c1ccc2c(c1)nc(COc1ccc(OC)cc1)n2CC	-3	0	nt	61*	22	-34	61*	42	50
Cc1ccc(C(=O)/C=C2/NC(=O)CS2)cc1	-4	0	0	61*	11	2	67*	52*	54*
Clc1ccc(N=c2ssnc2Cl)cc1	?	0	14	33	-12	-5	nt	nt	nt
COC(=O)CNc1cc(S(=O)(=O)N2CCCCC2)ccc1Oc1ccc(C(=O)OC)cc1	1	0	8	66*	-3	31	70*	39	29
O=C(Nc1ccc([N+](=O)[O-])cc1Cl)c1cc(Cl)ccc1O	nt	0	2	96*	nt	nt	99*	100*	97*
